This is one part of the list. Inconclusive results are not listed. Values without a mark were called inactive. The call rests on the fitted dose curve; in most records, active means well fitted inhibition curve with a large enough effect; inconclusive means small, poorly fitted or top-dose-only effect; inactive means flat fitted curve, though single readings scatter.
What follows are compounds tested against Luciferin 4-monooxygenase (Photuris pensylvanica) (UniProt Q27757) (assay: Secondary assay for Inhibitors of Human Pyruvate Kinase M2 isoform: FLuc Counterscreen). Settings: Kinase-Glo firefly luciferase, luminescence, 8 min; series mostly up to 57.5 µM; activity, negative = inhibition: at the top concentration.
Method: NIH Chemical Genomics Center [NCGC] Matthew G. Vander Heiden, M.D., Ph.D. [Harvard Medical School, 77 Avenue Louis Pasteur, Boston, MA 02115] MLPCN Grant: 1 R03 MH085679-01 NCGC Assay Overview: Luciferase (Kinase-Glo, Promega Corporation) was assayed for its ability to generate light using ATP and luciferin as substrates. The ATP concentration in the assay (10 uM) was within the linear range of enzyme activity for the assay conditions used. This assay was used as an counter screen for human pyruvate kinase M2 isoform.
NCGC Assay Protocol Summary: Four uL of substrate mix (final concentration, 50 mM imidazole pH 7.2, 50 mM KCl, 7 mM MgCl2, 10 uM ATP, 0.01% Tween 20, 0.05% BSA) was dispensed into white 1536 well plates. Twenty-three nL of compound was delivered by a pin tool and 2 uL of luciferase detection mix (Kinase-Glo, Promega)) was added. Following 8-minute incubation at ambient temperature, luminescence was measured by a ViewLux (Perkin Elmer) at 5 seconds exposure/plate.
With `Cc1ccc(-c2nc3ccccn3c2Nc2ccc(F)cc2)o1` the “activity, negative = inhibition” value was 3.49%. With `Cc1ccc(Nc2c(-c3ccc(C)s3)nc3ccccn23)cc1` the “activity, negative = inhibition” value was -2.62%.

— PubChem BioAssay AID2265 (National Center for Advancing Translational Sciences (NCATS), 2010)
